{"source": "PubChem BioAssay (NCATS)", "note": "“And” between values parts separate entries of the source, which are not always exact repeats. Equal entries are not always repeated. Inconclusive results are not listed. Values without a mark were called inactive. The source made the active and inactive calls. Calls come from the whole dose curve; as a rule, active = well fitted activation curve with a large enough effect; inconclusive = small, poorly fitted or top-dose-only effect; inactive = no such curve, though single readings can be large or run the other way. Potency is the fitted concentration of half-maximal effect."}
{"biological_target": "Cellular tumor antigen p53 (Homo sapiens) (UniProt P04637)", "sequence (P04637 whole entry, looked up)": "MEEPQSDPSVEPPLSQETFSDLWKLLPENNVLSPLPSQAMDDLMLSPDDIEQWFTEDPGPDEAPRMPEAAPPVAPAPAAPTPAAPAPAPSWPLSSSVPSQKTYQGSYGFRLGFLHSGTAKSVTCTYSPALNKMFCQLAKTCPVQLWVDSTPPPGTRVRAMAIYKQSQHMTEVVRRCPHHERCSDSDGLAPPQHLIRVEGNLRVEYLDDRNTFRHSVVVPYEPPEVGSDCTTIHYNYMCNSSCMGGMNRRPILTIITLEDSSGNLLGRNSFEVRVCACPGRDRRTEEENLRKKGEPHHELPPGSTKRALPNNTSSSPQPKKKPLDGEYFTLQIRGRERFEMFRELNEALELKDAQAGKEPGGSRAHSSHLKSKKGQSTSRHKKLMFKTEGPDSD", "experiment": "Primary qHTS for small molecule compounds that upregulate eGFP-tagged delta133p53alpha (in N-terminal) cells. (AID 2060322); note: nearly all actives have a fitted effect of over 75% in size;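 for activation: series mostly up to about 56 µM; 0% = DMSO vehicle and 100% = reference activator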", "details": "NCI-H358 eGFP-delta133p53alpha fluorescence, 24 h; activation: active compounds read high", "outline": "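NCI-H358 cells pre-induced 24 h with 10 ng/ml doxycycline for eGFP-delta133p53alpha, plated dox-free and exposed 24 h at 37C to titrated compounds. Fixed, Hoechst-stained; gated GFP peak intensity by laser scanning cytometry, normalized to DMSO (0%) and 57.5 uM 5-azacytidine (100%).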"}
{"smiles": "COc1cc(NC(=O)c2ccc(-c3ccc(Cl)cc3)o2)cc(OC)c1", "activation": "1.2%"}
{"smiles": "Cc1cn([C@@H]2C[C@@H](O)[C@H](CO)O2)c(=O)[nH]c1=O", "activation": "-12.7%"}
{"smiles": "Nc1nc2c(c(=O)[nH]1)N(C=O)[C@H](CNc1ccc(C(=O)N[C@@H](CCC(=O)O)C(=O)O)cc1)CN2", "activation": "10.2%"}
{"smiles": "OC[C@@H](O)[C@@H](O)[C@H](O)[C@@H](O)CO", "activation": "6.34%"}
{"smiles": "O=C(O)C(O)Cc1ccc(O)c(O)c1", "note": "(stereo not given)", "activation": "-12.6%"}
{"smiles": "CNC(=O)Nc1ccc(-c2nc(N3CC4CCC(C3)O4)c3cnn(C4CCC5(CC4)OCCO5)c3n2)cc1", "activation": "8.27%"}
{"smiles": "Cc1cccc(-c2nn(C(=S)Nc3ccccc3)cc2-c2ccnc3ccccc23)n1", "activation": "44.1%"}
{"smiles": "CC(C)(C)COc1ccc(-n2cc(C(=O)O)cn2)cc1C#N", "activation": "-16.6%"}
{"smiles": "C1CCC(C(CC2CCCCN2)C2CCCCC2)CC1", "note": "(stereo not given)", "activation": "21.8%"}
{"smiles": "CC(C)C(C)C=CC(C)C1CCC2C3=CC=C4CC(O)CCC4(C)C3CCC21C", "note": "(stereo not given)", "activation": "11%"}
{"smiles": "CO[C@@H]1[C@@H](OC(N)=O)[C@@H](O)[C@H](Oc2ccc3c(O)c(NC(=O)c4ccc(O)c(CC=C(C)C)c4)c(=O)oc3c2C)OC1(C)C", "activation": "-10.7% and -17.4%"}
{"smiles": "CCN1CCN(CC(=O)Nc2ccc(-c3cccc4c(=O)cc(N5CCOCC5)oc34)c3sc4ccccc4c23)CC1", "activation": "-18.4%"}
{"smiles": "COc1cccc2c1C(=O)c1c(O)c3c(c(O)c1C2=O)C[C@@](O)(C(=O)CO)C[C@@H]3O[C@H]1C[C@H](N)[C@H](O)[C@H](C)O1", "Potency": "12.3 µM (active)"}
{"smiles": "Cn1cc(C2=C(c3c4n(c5ccccc35)CCC(CN)C4)C(=O)NC2=O)c2ccccc21", "note": "(stereo not given)", "Potency": "27.3 µM (active)"}
{"smiles": "COCCCN1CCC(NC(=O)c2cc(Cl)c(N)c3c2OCC3)CC1", "activation": "-6.16%"}
{"smiles": "c1ccc2c(-c3cnn4cc(-c5ccc(N6CCNCC6)cc5)cnc34)ccnc2c1", "activation": "75.9%"}
{"smiles": "CC(C)(F)C[C@H](N[C@@H](c1ccc(-c2ccc(S(C)(=O)=O)cc2)cc1)C(F)(F)F)C(=O)NC1(C#N)CC1", "activation": "-2.96%"}
{"smiles": "CCN(CC)CCCCNc1ncc2cc(-c3cc(OC)cc(OC)c3)c(NC(=O)NC(C)(C)C)nc2n1", "activation": "27.9%"}
{"smiles": "CN1C(C(=O)Nc2ccccn2)=C(O)c2sc(Cl)cc2S1(=O)=O", "activation": "-22.9%"}
{"smiles": "CS(=O)(=O)OCCCCOS(C)(=O)=O", "activation": "-9.57%"}
{"smiles": "OC(c1cc(C(F)(F)F)nc2c(C(F)(F)F)cccc12)C1CCCCN1", "note": "(stereo not given)", "activation": "-0.154%"}
{"smiles": "Cc1ccc(O)c(C(CCN(C(C)C)C(C)C)c2ccccc2)c1", "note": "(stereo not given)", "activation": "47.6%"}
{"smiles": "COc1cc(OC)c(C(=O)CCCN2CCCC2)c(OC)c1", "activation": "-15.1% and 2.07%"}
{"smiles": "S=c1nc[nH]c2nc[nH]c12", "activation": "-18.4% and 17.9%"}
{"smiles": "CC#CCn1c(N2CCC[C@@H](N)C2)nc2c1c(=O)n(Cc1nc(C)c3ccccc3n1)c(=O)n2C", "activation": "6.37%"}
{"smiles": "CN[C@@H]1CN(c2ccc3c(=O)c(C(=O)O)cn(-c4nccs4)c3n2)C[C@@H]1OC", "activation": "8.83%"}
{"smiles": "O=C1NC(O)CCN1[C@@H]1O[C@H](CO)[C@H](O)[C@H]1O", "note": "(stereo not given in full)", "activation": "-10.6%"}
{"smiles": "CC[C@@H]1C(=O)N(C)c2cnc(Nc3ccc(C(=O)NC4CCN(C)CC4)cc3OC)nc2N1C1CCCC1", "activation": "7.53%"}
{"smiles": "O=C(Nc1cc(Cl)cc2c1[nH]c1cnccc12)c1cccnc1", "activation": "15.9%"}
{"smiles": "C[C@](Cc1c[nH]c2ccccc12)(NC(=O)OC1C2CC3CC(C2)CC1C3)C(=O)NC[C@H](NC(=O)CCC(=O)O)c1ccccc1", "note": "(stereo not given in full)", "activation": "8.58%"}
{"smiles": "O=C(O)[C@@H](c1ccc(OCc2ccc3ccccc3n2)cc1)C1CCCC1", "activation": "-11.6%"}
{"smiles": "COc1ccc(C=Cc2cc(OC)c(OC)c(OC)c2)cc1NC(=O)[C@H](N)CO", "activation": "7.98%"}
{"smiles": "C[C@@H](CN1CC(=O)NC(=O)C1)N1CC(=O)NC(=O)C1", "activation": "-3.95% and 20.4%"}
{"smiles": "C[C@@H](Oc1cc(-n2cnc3ccc(CN4CCN(C)CC4)cc32)sc1C(N)=O)c1ccccc1C(F)(F)F", "activation": "2.47%"}
{"smiles": "C[C@@H]1C[C@H]2[C@@H]3CCC4=CC(=O)C=C[C@]4(C)[C@@]3(F)[C@@H](O)C[C@]2(C)[C@@]1(O)C(=O)CO", "activation": "-11.9%"}
